# Inconclusive results are not listed. A number with no mark means an inactive call. The source made the active and inactive calls. Calls follow the shape of the dose curve; as a rule, active = well fitted inhibition curve with a large enough effect in the repeat runs; inconclusive = weak or mixed curves; inactive = no such curve, though single readings can be large or run the other way.
# Target: Estrogen receptor (Homo sapiens) (UniProt P03372)
# Experiment: qHTS assay to identify small molecule antagonists of the estrogen receptor alpha (ER-alpha) signaling pathway using the BG1 cell line in the presence of 0.1 nM 17-beta-estradiol (AID 1259244); also: nearly all actives have a fitted effect of over 50% in size
# Conditions: VM7Luc4E2 (BG1) ERE-luciferase, antagonist mode, 0.1 nM E2, 22 h; series mostly up to 92.4 µM; activity change, negative = inhibition: at the top concentration
# Text: National Center for Advancing Translational Sciences [NCATS]
# NIH Chemical Genomics Center [NCGC]
# U.S. Environmental Protection Agency [EPA]
# National Institutes of Environmental Health Sciences [NIEHS]
# National Toxicology Program [NTP]
# U.S. Food and Drug Administration [FDA]
# Estrogen receptor (ER), a member of the nuclear hormone receptor plays an important role in development, metabolic homeostasis and reproduction. Two subtypes of ER, ER-alpha and ER-beta, have similar expression patterns with some uniqueness in both types. Endocrine disrupting chemicals (EDCs) and their interactions with steroid hormone receptors like ER causes disruption of normal endocrine function. Therefore, it is important to understand the effect of environmental chemicals in ER signaling pathway. For identifying ER antagonists, VM7Luc4E2 cell line was used to screen against Tox21 compound libraries.
# VM7Luc4E2 cell line (provided by Denison MS, University of California) endogenously express full-length ER-alpha and is stably transfected with a plasmid containing four estrogen responsive elements (ERE) upstream of a luciferase reporter gene. The current screening for identification of ER-alpha inhibitors against Tox21 compound libraries used lower concentration (0.1 nM) of 17beta-Estradiol as a stimulator.
# Tox21 Assay Protocol Summary:
# VM7Luc4E2 cells were cultured in phenol red free assay medium containing 10% charcoal stripped FBS for 5 days prior to the assay. The cells were dispensed at 4,000 cells/well in 4 uL of assay medium into white wall/solid-bottom 1536-well plates (Corning Life Sciences, Corning, NY) using a Multidrop Combi (ThermoFisher Scientific, Waltham, MA) dispenser. After the assay plates were incubated at 37C and 5% CO2 for 24 hr, 23 nL of compounds dissolved in DMSO, positive controls or DMSO only was transferred to the assay plates by a Pintool station (Kalypsys, San Diego, CA). The transfer of compounds was followed by the addition of 1 uL of 0.1 nM (final concentration) agonist (17beta-Estradiol)/assay medium using a Flying Reagent Dispenser (FRD, Aurora Discovery, San Diego, CA). The plates were incubated at 37C and 5% CO2 for 22 hr. For luciferase reporter gene assay, 4 uL of ONE-Glo reagent (Promega Corporation, Madison, WI) was added to each well using the FRD and after 30 min incubation at room temperature luminescence intensity was measured using ViewLux plate reader (PerkinElmer, Shelton, CT).
# % is scaled to controls: 0 for no effect and ±100 for the full control effect; potency is read from the fitted curve at half-maximal effect.
# Sequence of Estrogen receptor (Homo sapiens) (P03372 whole entry, looked up): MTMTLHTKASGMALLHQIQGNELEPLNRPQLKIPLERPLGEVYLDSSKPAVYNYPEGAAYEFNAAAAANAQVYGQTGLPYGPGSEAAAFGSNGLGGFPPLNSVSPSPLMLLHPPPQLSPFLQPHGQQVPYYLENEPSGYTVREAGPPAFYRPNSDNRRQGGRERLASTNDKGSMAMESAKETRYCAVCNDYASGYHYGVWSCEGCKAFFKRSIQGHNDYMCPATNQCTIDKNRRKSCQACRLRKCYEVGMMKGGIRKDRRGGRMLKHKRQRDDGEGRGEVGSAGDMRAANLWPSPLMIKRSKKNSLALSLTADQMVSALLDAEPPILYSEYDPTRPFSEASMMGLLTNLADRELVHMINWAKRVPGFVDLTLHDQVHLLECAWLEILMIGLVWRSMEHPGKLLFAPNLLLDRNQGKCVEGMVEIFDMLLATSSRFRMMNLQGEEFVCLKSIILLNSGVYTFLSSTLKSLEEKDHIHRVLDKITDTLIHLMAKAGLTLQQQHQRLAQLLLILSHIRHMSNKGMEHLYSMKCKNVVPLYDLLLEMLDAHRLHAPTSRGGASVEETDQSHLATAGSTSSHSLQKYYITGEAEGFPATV
Compound,"activity change, negative = inhibition",Potency
CN(C)CCC=C1c2ccccc2C=Cc2ccccc21,-12.4% [at 42.5 µM],
Cc1ccc(Cl)c(Nc2ccccc2C(=O)O)c1Cl,2.17% [at 42.5 µM],
CC(=O)N/N=C/c1ccc([N+](=O)[O-])o1,47% [at 42.5 µM],
C=C1c2cccc(O)c2C(O)=C2C(=O)[C@]3(O)C(O)=C(C(N)=O)C(=O)[C@@H](N(C)C)[C@@H]3[C@@H](O)[C@H]12,2.67% [at 42.5 µM],
CC(C)=CCC/C(C)=C/CC/C(C)=C/C(=O)OCC(=O)[C@@]1(O)CC[C@H]2[C@@H]3CCC4=CC(=O)C=C[C@]4(C)[C@H]3[C@@H](O)C[C@@]21C,,26.6 µM (active)
Cc1cc(C)c(N)cc1C,19.6%,
FC(F)(F)c1ccccc1Cl,18.5%,
O=C(O)C[C@H](NC(=O)OCc1ccccc1)C(=O)O,17.8%,
O=C(OC(=O)c1ccccc1)c1ccccc1,8.02%,
CCCCC(CC)CN (stereo not given),11.2%,
CO[C@]1(NC(=O)CSC(F)F)C(=O)N2C(C(=O)O)=C(CSc3nnnn3CCO)CO[C@H]21,-0.795% [at 42.5 µM],
CCN(CC)CCNC(=O)COc1ccc(OC)cc1,-1.06% [at 42.5 µM],
C=CC(=O)[O-].C=CC(=O)[O-].[Zn+2],1.01%,
CC(C)C[C@H](NC(=O)[C@H](CCc1ccccc1)NC(=O)CN1CCOCC1)C(=O)N[C@@H](Cc1ccccc1)C(=O)N[C@@H](CC(C)C)C(=O)[C@@]1(C)CO1,,0.168 µM (active)
CCCCN(CCCC)C(C(N)=O)c1ccc(OC)cc1 (stereo not given),-0.234% [at 42.5 µM],
C=C/C(C)=C/C/C=C(\C)CCC=C(C)C,0.895%,
O=C(O)CCC(=O)C(=O)O,0%,
CN1CCCC(CC2c3ccccc3Sc3ccccc32)C1 (stereo not given),-0.989% [at 42.5 µM],
OC[C@H]1O[C@@H](n2cnc3c(=S)nc[nH]c32)[C@H](O)[C@@H]1O,74.2% [at 42.5 µM],
OCCN1CCN(CCCN2c3ccccc3Sc3ccc(Cl)cc32)CC1,1.3% [at 42.5 µM],

Compound,"activity change, negative = inhibition",Potency
C=C(C)C(=O)OCCOCCOC(=O)C(=C)C,11.6%,
C/C=C(/C(=C/C)c1ccc(O)cc1)c1ccc(O)cc1,-10.1% [at 42.5 µM],
CCCC(C(=O)OCCN(CC)CC)(c1ccccc1)c1ccccc1,-14.4% [at 42.5 µM],
Brc1cc2ccccc2c2ccccc12,-7.51%,
Nc1ccc(N=Nc2ccccc2)c(N)c1,-18.4%,
COC(=O)C1=C(C)NC(C)=C(C(=O)O[C@@H]2CCCN(Cc3ccccc3)C2)[C@@H]1c1cccc([N+](=O)[O-])c1,-5.66% [at 42.5 µM],
O=C(Cn1ccnc1[N+](=O)[O-])NCCO,14.8% [at 42.5 µM],
C[C@H]1C[C@H](O)c2ccsc2S1(=O)=O,2.29% [at 42.5 µM],
C=C1C[C@@]23CC[C@H]4[C@@](C)(CCC[C@@]4(C)C(=O)O[C@@H]4O[C@H](CO)[C@@H](O)[C@H](O)[C@H]4O)[C@@H]2CC[C@]1(O[C@@H]1O[C@H](CO)[C@@H](O)[C@H](O[C@@H]2O[C@H](CO)[C@@H](O)[C@H](O)[C@H]2O)[C@H]1O[C@@H]1O[C@H](CO)[C@@H](O)[C@H](O)[C@H]1O)C3,9.4%,
Cc1ccccc1S,5.69% [at 42.5 µM],
CC1(CN2CCC(n3c(=O)[nH]c4ccccc43)CC2)OCc2ccccc2-n2cccc21 (stereo not given),,29.8 µM (active)
CCC(=O)C1CC(C(C)C)CC=C1C (stereo not given),-23.5%,
O=C=Nc1ccc(Cl)c(Cl)c1,-2.1%,
O=C(O)CCc1nc(-c2ccccc2)c(-c2ccccc2)o1,-5.01% [at 42.5 µM],
CCC1(CO)COCOC1,-0.603%,
Clc1ccc(Nc2nnc(Cc3ccncc3)c3ccccc23)cc1,,29.8 µM (active)
O[C@@H]1CO[C@H]2[C@@H]1OC[C@@H]2O,-1.63% [at 42.5 µM],
CN1C(C(=O)Nc2ccccn2)=C(O)c2sccc2S1(=O)=O,3.45% [at 42.5 µM],
CCC(C)COC(C)=O (stereo not given),0%,
C=C(C)C(=O)OCCCCCCCCCCCCC,-1.02%,
